Results taken from the supplement of paper PMC10849652.
Targets with a hit are over-represented here; the source holds about 7,900 in all. About 0.6% of all pairs of compound and target were hits.

Legend:
Experiment in all cases: log2 fold change, soluble protein after heating vs DMSO (PISA); higher = thermal stabilisation; K562 cells, 10 uM, 30 min; active = over 0.2 and 3.5 SD of the protein, either way, in both replicates (recomputed)
ZNF217 = ZNF217 (UniProt O75362)
Procedure, shortened: (§1)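 For each measurement, 10 μM compound was applied for 30 min to K562 cells at 2×10^6 cells/mL. Aliquots were heated for 3 min across 48°C-58°C, pooled, and extracted in PBS with 0.5% NP-40 at 4°C; the supernatant after 21,000xg for 90 min was soluble protein. This was quantified by TMTpro 16plex LC-MS/MS with channel sums equalised, and thermal stability was reported relative to control samples from duplicates, on a log2 fold-change scale.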

ZNF239 = ZNF239 (UniProt Q16600)
Procedure, shortened: as §1

ZNF277 = ZNF277 (UniProt Q9NRM2)
Procedure, shortened: as §1

ZNF579 = ZNF579 (UniProt Q8NAF0)
Procedure, shortened: as §1

ZNF580 = ZNF580 (UniProt Q9UK33)
Procedure, shortened: as §1

ZNF609 = ZNF609 (UniProt O15014)
Procedure, shortened: as §1

ZNF622 = ZNF622 (UniProt Q969S3)
Procedure, shortened: as §1

ZRANB2 = ZRANB2 (UniProt O95218)
Procedure, shortened: as §1

ZNF511 isoform 1 = ZNF511 isoform 1 (UniProt Q8NB15)
Procedure, shortened: as §1

Measured: log2 fold change

Sequence of ZNF217 (O75362 whole entry, looked up): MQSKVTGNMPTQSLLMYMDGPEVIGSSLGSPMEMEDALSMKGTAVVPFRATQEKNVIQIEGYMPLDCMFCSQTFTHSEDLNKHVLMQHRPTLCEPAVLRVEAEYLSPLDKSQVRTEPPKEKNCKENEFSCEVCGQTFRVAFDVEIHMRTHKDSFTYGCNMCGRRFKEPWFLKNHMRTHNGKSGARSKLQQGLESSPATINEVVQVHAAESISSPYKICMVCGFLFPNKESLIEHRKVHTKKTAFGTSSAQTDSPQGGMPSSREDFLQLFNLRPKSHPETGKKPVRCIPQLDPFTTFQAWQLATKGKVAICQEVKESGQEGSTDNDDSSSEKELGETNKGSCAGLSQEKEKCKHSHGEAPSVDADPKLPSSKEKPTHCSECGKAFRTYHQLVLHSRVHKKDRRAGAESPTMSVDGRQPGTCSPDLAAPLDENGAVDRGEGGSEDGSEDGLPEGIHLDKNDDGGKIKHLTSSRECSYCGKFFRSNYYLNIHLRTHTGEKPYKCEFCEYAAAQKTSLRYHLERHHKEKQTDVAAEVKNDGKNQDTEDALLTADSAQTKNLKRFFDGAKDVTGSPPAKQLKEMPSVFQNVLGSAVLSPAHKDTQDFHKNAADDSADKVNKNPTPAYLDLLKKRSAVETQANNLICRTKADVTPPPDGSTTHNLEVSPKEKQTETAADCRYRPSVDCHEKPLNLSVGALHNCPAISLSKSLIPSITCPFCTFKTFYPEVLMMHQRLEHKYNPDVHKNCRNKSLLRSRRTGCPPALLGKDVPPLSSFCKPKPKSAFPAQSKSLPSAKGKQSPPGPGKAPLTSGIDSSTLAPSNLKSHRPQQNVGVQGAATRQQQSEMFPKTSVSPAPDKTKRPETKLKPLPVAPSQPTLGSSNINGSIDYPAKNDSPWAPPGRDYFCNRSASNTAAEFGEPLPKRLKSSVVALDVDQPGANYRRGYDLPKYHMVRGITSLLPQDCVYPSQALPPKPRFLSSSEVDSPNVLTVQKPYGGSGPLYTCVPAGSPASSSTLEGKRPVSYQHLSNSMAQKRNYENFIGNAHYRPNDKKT
Sequence of ZNF511 isoform 1 (Q8NB15 whole entry, looked up, canonical isoform): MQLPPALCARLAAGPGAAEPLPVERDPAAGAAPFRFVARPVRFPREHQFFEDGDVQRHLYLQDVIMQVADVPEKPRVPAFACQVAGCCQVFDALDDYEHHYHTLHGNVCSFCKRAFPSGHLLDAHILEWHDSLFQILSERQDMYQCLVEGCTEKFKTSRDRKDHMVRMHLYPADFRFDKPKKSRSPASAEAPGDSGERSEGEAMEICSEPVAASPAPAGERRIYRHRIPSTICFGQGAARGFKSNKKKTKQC
Sequence of ZNF239 (Q16600 whole entry, looked up): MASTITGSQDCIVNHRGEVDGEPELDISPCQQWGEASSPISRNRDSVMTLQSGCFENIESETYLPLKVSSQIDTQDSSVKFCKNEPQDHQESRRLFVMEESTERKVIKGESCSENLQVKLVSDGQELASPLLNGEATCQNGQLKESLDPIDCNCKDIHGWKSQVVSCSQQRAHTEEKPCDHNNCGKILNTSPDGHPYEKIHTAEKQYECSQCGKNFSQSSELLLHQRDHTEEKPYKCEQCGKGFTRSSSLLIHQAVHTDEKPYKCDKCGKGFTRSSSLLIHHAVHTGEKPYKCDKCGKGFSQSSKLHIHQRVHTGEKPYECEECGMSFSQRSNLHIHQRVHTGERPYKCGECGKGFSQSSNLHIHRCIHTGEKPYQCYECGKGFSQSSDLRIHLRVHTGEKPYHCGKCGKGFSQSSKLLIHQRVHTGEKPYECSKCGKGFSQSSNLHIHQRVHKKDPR
Sequence of ZRANB2 (O95218 whole entry, looked up): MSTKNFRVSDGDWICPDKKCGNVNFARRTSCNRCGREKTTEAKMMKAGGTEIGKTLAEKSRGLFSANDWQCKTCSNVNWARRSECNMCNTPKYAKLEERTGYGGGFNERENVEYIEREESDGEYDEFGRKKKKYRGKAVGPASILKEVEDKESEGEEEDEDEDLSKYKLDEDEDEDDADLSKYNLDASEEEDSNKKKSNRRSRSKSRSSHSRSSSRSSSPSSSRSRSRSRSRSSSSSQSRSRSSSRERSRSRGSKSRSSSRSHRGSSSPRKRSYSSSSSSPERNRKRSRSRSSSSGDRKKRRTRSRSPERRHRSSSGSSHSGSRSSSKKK
Sequence of ZNF609 (O15014 whole entry, looked up): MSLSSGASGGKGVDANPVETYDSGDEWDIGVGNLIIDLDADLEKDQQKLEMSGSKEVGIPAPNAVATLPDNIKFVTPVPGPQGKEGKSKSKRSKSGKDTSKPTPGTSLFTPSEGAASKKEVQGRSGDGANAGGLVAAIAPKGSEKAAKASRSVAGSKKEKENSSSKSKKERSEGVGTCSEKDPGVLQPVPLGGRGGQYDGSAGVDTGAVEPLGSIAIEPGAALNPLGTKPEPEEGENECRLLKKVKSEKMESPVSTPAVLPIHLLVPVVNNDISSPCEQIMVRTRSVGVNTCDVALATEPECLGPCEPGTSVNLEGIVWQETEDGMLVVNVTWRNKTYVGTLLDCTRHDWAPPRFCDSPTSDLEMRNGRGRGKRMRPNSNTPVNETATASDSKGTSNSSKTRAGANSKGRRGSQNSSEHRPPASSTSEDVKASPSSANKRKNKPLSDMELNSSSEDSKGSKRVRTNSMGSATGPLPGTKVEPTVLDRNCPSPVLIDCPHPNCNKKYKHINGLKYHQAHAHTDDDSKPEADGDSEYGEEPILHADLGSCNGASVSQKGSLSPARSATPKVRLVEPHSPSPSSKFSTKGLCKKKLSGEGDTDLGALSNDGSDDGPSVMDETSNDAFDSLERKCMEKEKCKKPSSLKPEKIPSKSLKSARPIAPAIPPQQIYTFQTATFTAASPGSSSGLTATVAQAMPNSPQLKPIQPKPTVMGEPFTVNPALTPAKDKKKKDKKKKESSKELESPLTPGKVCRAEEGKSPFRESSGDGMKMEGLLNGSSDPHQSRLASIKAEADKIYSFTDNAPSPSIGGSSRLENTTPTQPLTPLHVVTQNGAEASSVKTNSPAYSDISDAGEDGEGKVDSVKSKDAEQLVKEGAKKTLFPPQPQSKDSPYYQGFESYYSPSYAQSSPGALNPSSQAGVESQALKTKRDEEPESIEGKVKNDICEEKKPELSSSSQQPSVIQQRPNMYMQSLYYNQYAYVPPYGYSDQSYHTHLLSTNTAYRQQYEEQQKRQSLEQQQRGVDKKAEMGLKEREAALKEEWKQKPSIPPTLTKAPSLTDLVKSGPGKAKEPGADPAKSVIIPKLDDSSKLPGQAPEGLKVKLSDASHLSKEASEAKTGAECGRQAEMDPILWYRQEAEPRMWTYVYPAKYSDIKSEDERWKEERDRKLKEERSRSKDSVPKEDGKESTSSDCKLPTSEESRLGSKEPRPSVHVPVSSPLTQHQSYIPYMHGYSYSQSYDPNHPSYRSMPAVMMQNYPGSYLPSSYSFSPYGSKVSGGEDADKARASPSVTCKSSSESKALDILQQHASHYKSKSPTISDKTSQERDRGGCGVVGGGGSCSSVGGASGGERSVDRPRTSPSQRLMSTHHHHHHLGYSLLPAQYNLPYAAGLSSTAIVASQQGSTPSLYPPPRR
Sequence of ZNF580 (Q9UK33 whole entry, looked up): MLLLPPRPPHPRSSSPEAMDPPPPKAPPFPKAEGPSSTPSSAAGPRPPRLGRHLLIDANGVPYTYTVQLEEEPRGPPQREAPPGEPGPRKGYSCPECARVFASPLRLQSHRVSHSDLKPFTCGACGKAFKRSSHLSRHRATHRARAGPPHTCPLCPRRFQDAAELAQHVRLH
Sequence of ZNF579 (Q8NAF0 whole entry, looked up): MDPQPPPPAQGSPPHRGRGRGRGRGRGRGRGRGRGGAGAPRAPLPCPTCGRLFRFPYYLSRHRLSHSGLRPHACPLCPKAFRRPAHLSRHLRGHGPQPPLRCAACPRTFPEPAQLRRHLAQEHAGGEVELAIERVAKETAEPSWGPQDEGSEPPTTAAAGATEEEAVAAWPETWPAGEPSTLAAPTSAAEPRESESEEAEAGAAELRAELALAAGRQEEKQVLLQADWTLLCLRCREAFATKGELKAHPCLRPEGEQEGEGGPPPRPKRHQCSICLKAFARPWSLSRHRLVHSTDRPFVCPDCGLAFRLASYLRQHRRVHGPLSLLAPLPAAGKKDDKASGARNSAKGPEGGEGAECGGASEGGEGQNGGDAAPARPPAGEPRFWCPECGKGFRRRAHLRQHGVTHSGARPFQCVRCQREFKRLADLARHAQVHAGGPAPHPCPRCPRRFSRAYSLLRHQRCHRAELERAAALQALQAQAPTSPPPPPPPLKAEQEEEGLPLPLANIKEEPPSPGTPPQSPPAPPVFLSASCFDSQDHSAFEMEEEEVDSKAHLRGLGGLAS
Sequence of ZNF622 (Q969S3 whole entry, looked up): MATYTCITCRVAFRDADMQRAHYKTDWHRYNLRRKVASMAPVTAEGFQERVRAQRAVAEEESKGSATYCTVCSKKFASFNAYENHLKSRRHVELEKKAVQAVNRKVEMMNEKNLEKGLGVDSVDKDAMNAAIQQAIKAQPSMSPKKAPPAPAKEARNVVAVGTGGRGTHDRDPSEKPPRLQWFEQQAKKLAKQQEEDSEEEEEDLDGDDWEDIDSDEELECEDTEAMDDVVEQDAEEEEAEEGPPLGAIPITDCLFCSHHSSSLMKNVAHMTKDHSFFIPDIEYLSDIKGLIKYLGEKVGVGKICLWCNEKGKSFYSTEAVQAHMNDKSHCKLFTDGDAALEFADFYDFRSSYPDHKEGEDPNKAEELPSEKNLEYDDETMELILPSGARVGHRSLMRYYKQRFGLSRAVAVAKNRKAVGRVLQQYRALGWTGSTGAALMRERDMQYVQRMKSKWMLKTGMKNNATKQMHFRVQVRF

CN1CCC(CNc2ccc3ncc(-c4cccc(OC(F)(F)F)c4)n3n2)CC1
inactive: ZNF217 -0.081 | ZNF239 -0.063 | ZNF277 0.077 | ZNF579 0.103 | ZNF580 0.054 | ZNF609 -0.134 | ZNF622 0.03 | ZRANB2 0.01

O=C(CCCCCCNC(=O)c1cnc(N(c2ccccc2)c2ccccc2Cl)nc1)NO [citarinostat]
inactive: ZNF217 -0.004 | ZNF277 0.306 | ZNF511 isoform 1 0.054 | ZNF579 -0.089 | ZNF580 -0.013 | ZNF609 0.083 | ZNF622 -0.011 | ZRANB2 -0.031

C[C@H](Nc1ncnc2nc[nH]c12)c1cc2cccc(Cl)c2c(=O)n1-c1ccccc1 [duvelisib]
inactive: ZNF217 0.108 | ZNF239 0.038 | ZNF277 -0.107 | ZNF579 -0.031 | ZNF580 -0.078 | ZNF609 0.073 | ZNF622 0.065 | ZRANB2 -0.02

COC(=O)N[C@@H](C)CNc1nccc(-c2cn(C(C)C)nc2-c2cc(Cl)cc(NS(C)(=O)=O)c2F)n1 [encorafenib]
inactive: ZNF217 -0.054 | ZNF277 -0.259 | ZNF511 isoform 1 -0.03 | ZNF579 -0.187 | ZNF580 0.143 | ZNF609 -0.082 | ZNF622 0.01 | ZRANB2 -0.066

CCn1cc(-c2ccnc3[nH]c(-c4cccc(CN(C)C)c4)cc23)c(-c2ccc(NC(=O)N(C)C)cc2)n1
inactive: ZNF217 0.036 | ZNF239 0.095 | ZNF277 0.01 | ZNF579 0.091 | ZNF580 0.092 | ZNF609 0.097 | ZNF622 -0.077 | ZRANB2 0.022

Cc1ccc(-n2nc(C(C)(C)C)cc2NC(=O)Nc2ccc(OCCN3CCOCC3)c3ccccc23)cc1 [doramapimod]
inactive: ZNF217 -0.027 | ZNF239 0.069 | ZNF277 0.123 | ZNF579 0.11 | ZNF580 0.165 | ZNF609 0.036 | ZNF622 0.009 | ZRANB2 -0.014

CC(C)N(C[C@H]1O[C@@H](n2cnc3c(N)ncnc32)[C@H](O)[C@@H]1O)[C@H]1C[C@@H](CCc2nc3cc(C(C)(C)C)ccc3[nH]2)C1 [pinometostat]
inactive: ZNF217 0.002 | ZNF239 -0.008 | ZNF277 0.267 | ZNF579 0.02 | ZNF580 -0.072 | ZNF609 0.03 | ZNF622 0.014 | ZRANB2 0.012

Cc1cccc(CC(=O)N2CCc3c2ccc(-c2cn(C)c4ncnc(N)c24)c3F)n1
inactive: ZNF217 0.008 | ZNF239 0 | ZNF277 0.045 | ZNF579 -0.101 | ZNF580 -0.045 | ZNF609 -0.22 | ZNF622 -0.019 | ZRANB2 -0.065

CS(=O)(=O)N1CCN(Cc2cc3nc(-c4cccc5[nH]ncc45)nc(N4CCOCC4)c3s2)CC1 [pictilisib]
inactive: ZNF217 -0.038 | ZNF239 -0.249 | ZNF277 -0.249 | ZNF579 0.02 | ZNF580 -0.037 | ZNF609 0.107 | ZNF622 0.144 | ZRANB2 0.01

CNc1nc(-c2ccc3c(N)n[nH]c3c2)cc(N2C[C@@H](C(=O)NC3CCCCC3)CC[C@H]2C)n1
inactive: ZNF217 -0.183 | ZNF239 -0.055 | ZNF277 0.11 | ZNF579 0.089 | ZNF580 0.128 | ZNF609 -0.004 | ZNF622 -0.019 | ZRANB2 -0.066

CNCc1ccc(-c2[nH]c3cc(F)cc4c3c2CCNC4=O)cc1 [rucaparib]
inactive: ZNF217 -0.025 | ZNF277 0 | ZNF511 isoform 1 -0.006 | ZNF579 0.01 | ZNF580 0.136 | ZNF609 -0.034 | ZNF622 -0.194 | ZRANB2 -0.034

O=C(Nc1nc2ccccc2n1CCN1CCOCC1)c1cccc([N+](=O)[O-])c1 [IRAK-1-4 Inhibitor I]
inactive: ZNF217 0.052 | ZNF239 0.154 | ZNF277 -0.346 | ZNF579 -0.096 | ZNF580 0.051 | ZNF609 -0.031 | ZNF622 0.004 | ZRANB2 -0.008
